We go through 17 compounds from ChEMBL document CHEMBL1961873, “Compounds: GSK PKIS; Assays: Nanosyn kinase panel” (2012).

Assay [1] addresses T1, Serine/threonine-protein kinase TBK1 (Homo sapiens) (UniProt Q9UHD2).
T1 sequence (whole entry): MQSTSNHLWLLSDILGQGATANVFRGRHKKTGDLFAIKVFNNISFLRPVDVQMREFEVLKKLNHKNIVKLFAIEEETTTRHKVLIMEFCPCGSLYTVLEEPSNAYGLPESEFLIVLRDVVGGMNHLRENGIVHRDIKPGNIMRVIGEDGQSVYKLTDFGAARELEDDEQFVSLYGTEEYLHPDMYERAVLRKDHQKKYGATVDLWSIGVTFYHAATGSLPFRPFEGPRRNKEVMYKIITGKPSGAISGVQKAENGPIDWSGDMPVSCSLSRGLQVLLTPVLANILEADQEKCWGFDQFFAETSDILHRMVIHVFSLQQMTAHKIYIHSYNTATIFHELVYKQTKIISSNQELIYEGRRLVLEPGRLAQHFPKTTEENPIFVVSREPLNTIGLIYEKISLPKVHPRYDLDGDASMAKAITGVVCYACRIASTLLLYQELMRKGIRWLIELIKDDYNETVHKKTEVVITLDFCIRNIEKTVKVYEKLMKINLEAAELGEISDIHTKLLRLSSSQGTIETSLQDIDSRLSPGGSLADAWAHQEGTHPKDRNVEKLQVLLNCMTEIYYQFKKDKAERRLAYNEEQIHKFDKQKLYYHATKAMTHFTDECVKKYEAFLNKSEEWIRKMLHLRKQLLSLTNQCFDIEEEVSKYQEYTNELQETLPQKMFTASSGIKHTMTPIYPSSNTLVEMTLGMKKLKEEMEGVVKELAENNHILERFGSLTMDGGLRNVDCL
The settings on record: at 1 µM.

Assay [2] deals with T2, Testis-specific serine/threonine-protein kinase 1 (Homo sapiens) (UniProt Q9BXA7).
T2 sequence (whole entry): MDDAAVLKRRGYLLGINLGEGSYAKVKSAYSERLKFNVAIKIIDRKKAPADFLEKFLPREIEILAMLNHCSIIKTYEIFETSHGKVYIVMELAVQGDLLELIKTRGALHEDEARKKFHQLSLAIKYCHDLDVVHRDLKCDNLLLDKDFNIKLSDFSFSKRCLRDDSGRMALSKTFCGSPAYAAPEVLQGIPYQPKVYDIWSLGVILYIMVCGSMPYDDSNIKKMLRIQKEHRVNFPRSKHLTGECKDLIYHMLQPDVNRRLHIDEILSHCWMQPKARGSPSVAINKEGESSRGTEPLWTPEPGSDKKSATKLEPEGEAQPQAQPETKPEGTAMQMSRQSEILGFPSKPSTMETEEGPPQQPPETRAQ
The settings on record: at 0.1 µM.

Assay [3] addresses T2, Testis-specific serine/threonine-protein kinase 1 (Homo sapiens). Conditions: at 1 µM.
The target in assay [4] is T3, Testis-specific serine/threonine-protein kinase 2 (Homo sapiens) (UniProt Q96PF2).
T3 sequence (whole entry): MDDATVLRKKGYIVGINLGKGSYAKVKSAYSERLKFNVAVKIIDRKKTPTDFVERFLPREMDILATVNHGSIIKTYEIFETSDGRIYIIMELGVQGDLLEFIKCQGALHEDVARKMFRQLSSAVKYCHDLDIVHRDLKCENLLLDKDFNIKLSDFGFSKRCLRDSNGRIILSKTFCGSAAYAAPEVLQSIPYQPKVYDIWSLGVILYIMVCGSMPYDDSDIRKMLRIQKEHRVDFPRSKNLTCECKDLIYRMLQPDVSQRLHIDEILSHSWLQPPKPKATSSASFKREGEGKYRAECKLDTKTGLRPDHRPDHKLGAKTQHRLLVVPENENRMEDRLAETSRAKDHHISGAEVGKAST
Conditions: at 0.1 µM.

Assay [5] deals with T3, Testis-specific serine/threonine-protein kinase 2 (Homo sapiens). The settings on record: at 1 µM.
The target in assay [6] is Casein kinase I isoform alpha (Homo sapiens) (UniProt P48729). The settings on record: at 0.1 µM.
Casein kinase I isoform alpha (Homo sapiens), sequence (P48729 2-337 limits assumed): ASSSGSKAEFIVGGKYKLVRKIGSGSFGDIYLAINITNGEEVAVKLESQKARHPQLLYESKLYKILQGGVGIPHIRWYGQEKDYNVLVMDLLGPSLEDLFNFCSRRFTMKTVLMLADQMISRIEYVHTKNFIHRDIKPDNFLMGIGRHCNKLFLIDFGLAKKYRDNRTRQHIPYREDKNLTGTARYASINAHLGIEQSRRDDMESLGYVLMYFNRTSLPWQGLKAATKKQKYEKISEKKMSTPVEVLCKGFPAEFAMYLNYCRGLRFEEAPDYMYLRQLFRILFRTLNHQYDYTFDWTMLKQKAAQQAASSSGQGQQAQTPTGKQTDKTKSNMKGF
Assay [7] shares this target. Conditions: at 1 µM.
Assay [8] has as its target Casein kinase I isoform gamma-1 (Homo sapiens) (UniProt Q9HCP0). Conditions: at 0.1 µM.
Assay [9] shares this target. The settings on record: at 1 µM.
Assay [10] deals with Casein kinase I isoform gamma-2 (Homo sapiens) (UniProt P78368). The settings on record: at 0.1 µM.
Casein kinase I isoform gamma-2 (Homo sapiens), sequence (P78368 whole entry, looked up, canonical isoform): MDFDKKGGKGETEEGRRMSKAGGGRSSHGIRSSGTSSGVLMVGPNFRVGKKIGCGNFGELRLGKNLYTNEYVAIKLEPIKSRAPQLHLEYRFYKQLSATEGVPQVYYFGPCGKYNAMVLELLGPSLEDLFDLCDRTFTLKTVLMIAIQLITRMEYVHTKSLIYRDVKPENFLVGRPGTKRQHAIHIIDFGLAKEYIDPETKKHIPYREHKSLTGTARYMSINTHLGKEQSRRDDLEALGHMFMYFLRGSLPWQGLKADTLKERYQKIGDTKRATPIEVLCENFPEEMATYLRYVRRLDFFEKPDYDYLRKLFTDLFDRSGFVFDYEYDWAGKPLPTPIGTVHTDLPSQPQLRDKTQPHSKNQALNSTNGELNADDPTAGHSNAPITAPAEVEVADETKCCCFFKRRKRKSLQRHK

Casein kinase I isoform gamma-1 (Homo sapiens), sequence (Q9HCP0 whole entry, looked up, canonical isoform): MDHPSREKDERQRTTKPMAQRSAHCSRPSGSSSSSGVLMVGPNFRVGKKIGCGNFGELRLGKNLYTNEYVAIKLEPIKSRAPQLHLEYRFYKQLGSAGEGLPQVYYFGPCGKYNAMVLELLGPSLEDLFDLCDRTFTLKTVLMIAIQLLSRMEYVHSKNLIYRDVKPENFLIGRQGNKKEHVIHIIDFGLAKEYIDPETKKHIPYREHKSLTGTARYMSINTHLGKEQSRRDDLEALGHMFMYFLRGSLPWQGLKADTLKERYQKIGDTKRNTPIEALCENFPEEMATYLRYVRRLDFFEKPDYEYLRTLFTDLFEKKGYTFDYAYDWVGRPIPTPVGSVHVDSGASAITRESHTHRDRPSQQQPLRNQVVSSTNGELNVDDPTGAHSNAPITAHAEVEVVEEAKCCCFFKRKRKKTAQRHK

Regarding `CS(=O)(=O)CCNCc1ccc(-c2ccc3ncnc(Nc4ccc(OCc5cccc(F)c5)c(C(F)(F)F)c4)c3c2)o1`, the inhibition in [1] came out at 4.04%; in assay [2] it was 4.81%; in assay [3], 5.61%; in assay [4], 2.88%; in assay [5], 3.87%; in assay [6], 1.94%. Further, the inhibition was 2.33% in assay [7], 3.11% in assay [8], 4.58% in assay [9] and 2.69% in [10].

`Cc1nnc(-c2ccc(C)c(-c3ccc(C(=O)Nc4cccc(C#N)c4)cc3)c2)o1`: the inhibition turned out to be 5% in assay [1]; 0.97% in assay [2]; 2.9% in assay [3]; 1.4% in assay [4]; 2.16% in [5]; 8.37% in assay [6]. Besides, the inhibition in [7] worked out at 6.82%; in [8], 1.85%; in assay [9], 2.59%; in assay [10], 1.7%.

In the case of `COc1cc2c(cc1Nc1nc(N3CCc4ccccc43)c3cc[nH]c3n1)N(C(=O)CN(C)C)CC2`, the inhibition amounted to 5.19% in [1]; 10.2% in [2]; 19.2% in assay [3]; 9.19% in assay [4]; 13.6% in assay [5]; 6.69% in [6]. The inhibition stood at 2.45% in [7], 1.43% in assay [8], 3.55% in assay [9] and 0.72% in assay [10].

As to `CCN1CCC(CC(=O)Nc2n[nH]c3nc(-c4cccs4)c(Br)cc23)CC1`, the inhibition in assay [1] was 1.1%; in assay [2] it was -1.56%; in [3] it was -1.9%; in assay [4] it was -1.62%; in [5], -1.24%; in assay [6], 0.63%. In addition, the inhibition was -0.71% in assay [7], -2.56% in [8], -1.74% in [9] and -1.74% in [10].

As for `Cc1ccc(C(=O)NC2CCCCC2)cc1-c1ccc(C(=O)NCC2CC2)cc1`, the inhibition in [1] was 3.86%; in assay [2] it was 1.44%; in [3] it was -1.51%; in assay [4] it was -0.17%; in assay [5], -1.47%; in [6] it was 4.32%. Moreover, the inhibition was found to be 3.89% in [7], 1.72% in [8], 2.66% in assay [9] and 0.35% in [10].

Take `O=C(Nc1n[nH]c2nc(-c3ccco3)c(Br)cc12)C1CC1`: the inhibition in assay [1] is 4.8%; in [2], 4.63%; in assay [3] it was 1.5%; in [4] it was -0.36%; in [5], -1.08%; in assay [6], 1.36%. Moreover, the inhibition in assay [7] was 3.16%; in [8], 3.71%; in [9], 2.78%; in assay [10] it was 2.3%.

For `CC1=C(C(=O)Nc2ccc3[nH]ncc3c2)C(c2ccc(F)cc2)NC(=O)N1` (centres undefined), the inhibition stood at 3.11% in assay [1]; 1.04% in [2]; 1.21% in assay [3]; 1.2% in assay [4]; 1.4% in assay [5]; 0.46% in assay [6]. The inhibition came to 1.43% in [7], 1.54% in assay [8], 2.31% in assay [9] and 1.41% in assay [10].

Take `NC(=O)c1ccc(-c2nc(-c3ccccn3)c(-c3ccc4c(c3)OCO4)[nH]2)cc1`: the inhibition in [1] was 2.25%; in assay [2], 2.68%; in [3] it was 0.88%; in assay [4], 1.76%; in assay [5] it was 0.84%; in assay [6], 13.1%. Also, the inhibition in assay [7] was determined as 48.5%; in assay [8], 1.97%; in [9], 4.22%; in assay [10] it was 1.5%.

Turning to `NC(=O)c1cccc(Nc2nccc(Nc3cccc4[nH]ncc34)n2)c1`, the inhibition in assay [1] was 26.1%; in [2], -0.96%; in [3], 15.6%; in [4], -1.7%; in assay [5], -1.85%; in assay [6], 1.36%. For the same compound, the inhibition was 1.87% in [7], -2.71% in assay [8], 5.27% in assay [9] and -1.57% in [10].

For the compound `CCn1c(-c2nonc2N)nc2c(C#CC(C)(C)O)nc(CN3CCCC3)cc21`, the inhibition was 9.67% in [1]; 0.35% in assay [2]; 9.75% in [3]; -1.26% in [4]; -0.69% in [5]; -1.27% in [6]. In addition, the inhibition in assay [7] was -0.92%; in assay [8] it was -0.23%; in [9], 0.92%; in [10], -0.27%.

As for `COc1cc2ncn(-c3cc(O[C@H](C)c4ccccc4Cl)c(C(N)=O)s3)c2cc1OC`, the inhibition in [1] worked out at 6.39%; in assay [2], 4.46%; in assay [3], 8.45%; in assay [4], 2.71%; in assay [5] it was 4.44%; in assay [6], 3%. The inhibition worked out at 3.21% in assay [7], 3.26% in [8], 3.83% in assay [9] and 2.55% in [10].

Turning to `COc1ccc2cc(-c3c(-c4ccncc4)nc(-c4ccc([S+](C)[O-])cc4)n3C)ccc2c1` (centres undefined), the inhibition was 3.63% in [1]; 3.26% in assay [2]; 1.1% in assay [3]; -0.32% in assay [4]; -0.74% in assay [5]; 1.18% in assay [6]. The inhibition in [7] came out at 3.66%; in assay [8], 3.32%; in assay [9], 2.97%; in [10], 2%.

With `c1cnn2ncc(-c3ccnc(Nc4ccc5c(c4)OCCO5)n3)c2c1`, the inhibition in assay [1] was determined as 23.9%; in [2] it was 4.39%; in [3] it was 18.1%; in assay [4] it was 2.63%; in assay [5], 4.19%; in assay [6], 9.95%. Besides, the inhibition was determined as 44.9% in assay [7], 4.47% in [8], 22.1% in assay [9] and 7.95% in assay [10].

With `COc1cc2ncn(-c3cc(OCc4ccccc4C(F)(F)F)c(C(N)=O)s3)c2cc1OC`, the inhibition in assay [1] was found to be 13.6%; in assay [2], 2.93%; in [3], 6.32%; in assay [4], 2.18%; in assay [5] it was 2.55%; in [6], 1.38%. Further, the inhibition in assay [7] worked out at 3.61%; in assay [8] it was 0.9%; in assay [9], 2.06%.

As for `COc1ccc(-c2ccncc2)cc1C(N)=O`, the inhibition was 2.44% in assay [1]; 5.12% in assay [2]; 3.57% in assay [3]; 3.23% in [4]; 1.75% in [5]; 4.33% in [6]. Besides, the inhibition in [7] was determined as 10.2%; in [8], 3.94%; in assay [9], 4.04%; in [10] it was 3.53%.

For the compound `Cc1cc(O)cc(C)c1/C=C/c1cncc(-c2nn[nH]n2)c1`, the inhibition in assay [1] was 5.41%; in assay [2] it was 2.79%; in assay [3], 2.61%; in assay [4], 1.18%; in assay [5] it was 0.73%; in [6], 7.75%. Besides, the inhibition in assay [7] stood at 10.6%; in [8], 1.82%; in assay [9], 3.8%; in [10], 0.59%.

Take `Nc1ncnc2occ(-c3ccc(NC(=O)Nc4cc(C(F)(F)F)cc(C(F)(F)F)c4)cc3)c12`: the inhibition in assay [1] is 3.1%; in assay [2], -0.4%; in assay [3] it was -1.46%; in assay [4], 1.06%; in assay [5] it was -2.08%; in assay [6] it was -0.62%. In addition, the inhibition in assay [7] amounted to 1.87%; in [8], 1.49%; in assay [9] it was 2.74%; in assay [10], 0.5%.

What is called inhibition is the relative decrease from the control value, in per cent.
